PNC inhibitor – High Content Assay for Compounds that inhibit the Assembly of the Perinucleolar Compartment; PC3M PTB-GFP, PNC prevalence imaging, 16 h; hits give low values; AID 2417, 2010; 3.1% of 140,000 active; activity change (PNC), negative = inhibition, % at 10 µM;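 active = readout at or below -70, meaning at least 70% loss of cells showing the perinucleolar compartment, a nuclear body marking cancer cells; inconclusive = readout between -30 and a set limit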;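 also: plate controls were DMSO wells for no effect and camptothecin positive control wells for full effect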
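PC3M cells stably expressing PTB-GFP, 750–1000 cells/well, treated 16 h at 37 °C with compound (23 nl of library stock), in duplicate. After paraformaldehyde fixation and Hoechst stain, imaged at 20x; PNC prevalence scored by image analysis.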
Tau fluor cs – Counterscreen qHTS for Inhibitors of Tau Fibril Formation, Fluorescence Polarization; tau K18 P301L Alexa594 fluorescence, heparin fibrillization; Potency, µM (titrated, usually from 57.7 µM), inactives show at the top dose activity change, negative = decrease; 0.93% of 280,000 active; also: potency is read from the fitted curve at half-maximal effect; nearly all actives have a fitted effect of over 55% in size
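Human tau K18 P301L (15 uM unlabeled, 0.24 uM Alexa 594-labeled) in 100 mM sodium acetate pH 7 with 20 uM heparin, 6 hr at 37 C. ThT 30 uM added, 1 hr ambient; Alexa 594 FP and total fluorescence read at 555/632 nm.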
TRb SRC2 PPI – qHTS for Inhibitors of the Interaction of Thyroid Hormone Receptor and Steroid Receptor Coregulator 2; 0.065% of 280,000 active; AID 1469, 2008; TRbeta-SRC2 peptide binding, fluorescence polarization; receptor liganded with 1 µM T3; Thyroid hormone receptor beta (Homo sapiens), P10828; Potency, µM (highest dose often 106 µM), for inactives: at the top dose activity change, negative = inhibition, hits mostly inhibitors;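 also: potency is read from the fitted curve at half-maximal effect; plate controls were bound peptide for no effect and peptide without receptor for full effect; nearly all actives have a fitted effect of over 50% in size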
Target sequence (P10828 whole entry, looked up): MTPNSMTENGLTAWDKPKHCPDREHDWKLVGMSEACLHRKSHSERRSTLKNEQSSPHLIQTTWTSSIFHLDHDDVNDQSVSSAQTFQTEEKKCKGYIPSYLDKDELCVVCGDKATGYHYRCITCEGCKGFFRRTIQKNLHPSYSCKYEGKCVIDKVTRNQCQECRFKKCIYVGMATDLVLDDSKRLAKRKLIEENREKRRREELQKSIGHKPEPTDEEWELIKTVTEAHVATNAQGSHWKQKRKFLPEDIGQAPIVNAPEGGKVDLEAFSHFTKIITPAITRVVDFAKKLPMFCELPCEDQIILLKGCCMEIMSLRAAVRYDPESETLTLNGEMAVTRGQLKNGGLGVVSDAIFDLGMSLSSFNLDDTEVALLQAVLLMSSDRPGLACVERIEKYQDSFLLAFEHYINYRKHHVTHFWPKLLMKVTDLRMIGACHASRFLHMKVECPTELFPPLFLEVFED
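Fluorescence polarization of 20 nM Texas Red SRC2 peptide with 0.6 uM human TRb ligand-binding domain, in Tris buffer with 1uM T3 and 5% DMSO. Incubated 5 hr ambient; normalized to unbound and bound controls.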
TexasRed fluor – Total Fluorescence Counterscreen for Inhibitors of the Interaction of Thyroid Hormone Receptor and Steroid Receptor Coregulator 2; Potency, µM (top dose mostly 106 µM), without a hit: at the highest dose fluorescence change, negative = quenching; TRb/SRC2 Texas Red total fluorescence interference; AID 1479, 2009; 0.29% of 280,000 active; active = well fitted curve in either direction with a large enough effect; inconclusive = small, poorly fitted or top-dose-only effect; also: potency is read from the fitted curve at half-maximal effect
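Flags fluorescent or light-absorbing compounds by total fluorescence, S + 2P, at 555 nm excitation and 632 nm emission. Mixture: 20 nM Texas Red SRC2 peptide, 0.6 uM human TRb LBD, 1 uM T3, 5% DMSO; compound exposure 5 h at ambient temperature.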
Tau fibril FP – qHTS for Inhibitors of Tau Fibril Formation, Fluorescence Polarization. Microtubule-associated protein tau (Homo sapiens), P10636. K18 P301L tau heparin fibrillization, Alexa594 FP, 6 h. Potency, µM (series often up to 57.7 µM), for the others: top-dose activity, negative = inhibition, actives largely listed as inhibitors. 0.39% of 280,000 active. AID 1468, 2008; also: potency is read from the fitted curve at half-maximal effect; nearly all actives have a fitted effect of over 55% in size
Target sequence (P10636 561-689 P618L limits assumed): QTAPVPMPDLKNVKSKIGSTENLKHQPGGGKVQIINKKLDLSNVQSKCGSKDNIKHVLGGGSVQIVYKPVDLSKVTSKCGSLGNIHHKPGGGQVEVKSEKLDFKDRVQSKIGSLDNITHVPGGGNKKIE
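Steps: dispense K18 P301L tau (15 uM plus 0.24 uM Alexa 594 tracer, final) in pH 7 sodium acetate; add compound; add heparin (20 uM final); incubate 6 hr, 37 C; add ThT (30 uM final); after 1 hr ambient, read FP.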
Tau ThT inhib – qHTS for Inhibitors of Tau Fibril Formation, Thioflavin T Binding. Microtubule-associated protein tau (Homo sapiens), P10636. recombinant tau K18 P301L, heparin-induced fibrillization, ThT fluorescence. Potency, µM (series often up to 57.4 µM), without a hit: at the top dose activity, negative = inhibition, actives largely listed as inhibitors. 2.1% of 270,000 active; also: potency is read from the fitted curve at half-maximal effect; nearly all actives have a fitted effect of over 55% in size
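ThT emission at 510 nm, taken 1 hr after adding 30 uM dye, quantifies aggregates formed when 20 uM heparin acts on human tau K18 P301L for 6 hr at 37 C.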
* = called active by the depositor; ? = inconclusive; · = not tested or not shown; ! = repeats disagree; [ ] = remark or other dose. Rows were chosen to be rich in hits. Some 4.6% of all compounds tested hit in one or more screens of this group. Unless noted, calls follow the shape of the dose curve; as a rule, active = well fitted curve in the direction sought with a large enough effect; inconclusive = small, poorly fitted or top-dose-only effect, or another doubt; inactive = no such curve, though single readings can be large; an effect the other way counts as inactive or inconclusive. Unless noted, % is scaled to controls: 0 for no effect and ±100 for the full control effect.

SMILES	PNC inhibitor	Tau fluor cs	TRb SRC2 PPI	TexasRed fluor	Tau fibril FP	Tau ThT inhib
O=c1[nH]sc2ccccc12	·	-14.5%	2.4%[201 µM]	-3.2%[201 µM]	25.1µM*	11.2µM*
CN(C)c1ccc(O)c2c1C[C@@H]1C[C@H]3C(N(C)C)C(=O)C(C(N)=O)=C(O)[C@@]3(O)C(=O)C1=C2O (stereo not given in full)	·	-16.2%	0.8%	-4.2%	-9.2%	?
CC(=O)Nc1cccc(C(=O)/C=C/c2ccc(N(C)C)cc2)c1	-17.8	15.8µM*[quencher]	8.2%	-11.1%	-0.3%	25.1µM*
NNC(=S)Nc1ccc(S(=O)(=O)N2CCCCC2)cc1	·	15.8µM*[quencher]	3.7%	-3.1%	14.0%	-9.7%
COC(=O)c1[nH]c2cc(OC)ccc2c1NC(=O)c1c(F)cccc1F	·	?	9.9%	-3.0%	13.6%	-4.9%
O=C(CCc1ccccc1)OCCN1CCOCC1	26.5	0.0%	-24.8%	-1.1%	6.1%	0.4%
COc1ccc(/C=C\c2onc(C)c2S(=O)(=O)N2CCC(C(=O)Nc3cccc(Cl)c3)CC2)cc1	·	-19.5%	-4.7%	-1.1%	14.1µM*	13.6%
Cc1ccc(-n2c(N)c(C(N)=O)sc2=S)cc1	-5.1	-11.2%	-15.0%	2.0%	-14.4%	?
Cc1ccc(C)c(NC(=O)C(C)N(c2ccccc2)S(C)(=O)=O)c1 (stereo not given)	·	-2.5%	3.5%	-1.8%	-2.6%	3.4%
[2H]c1c([2H])c([2H])c(C(=O)c2sc(N3CCCCCC3)nc2-c2ccccc2)c([2H])c1[2H]	14.1	-17.2%	-3.2%	-0.2%	5.9%	?
CCCCNC(=O)/C(C#N)=C/c1cccnc1	-105.6*	8.7%	0.4%[53 µM]	-1.7%[53 µM]	-2.3%	10.0%
O=C(NC1=NCCS1)c1cc(-c2ccc(-c3ccccc3)cc2)nc2ccccc12	10.7	-23.2%	8.4%	3.1%	28.2µM*	-4.9%
CC(=O)Nc1ccc(NC(=O)c2ccc(NS(=O)(=O)c3cc(C(C)(C)C)cc(C)c3C)cc2)cc1	-89.4*	?	-2.1%	-0.1%	?	10.0%
CCOC(=O)CCC(NC(=O)CCC(=O)NC(CCC(=O)OCC)C(=O)OCC)C(=O)OCC (stereo not given)	-134.0*	-1.0%	6.3%	-0.5%	-14.3%	-2.9%
Cc1c(Cl)cccc1NC(=S)N1CCCN(Cc2ccccc2F)C1	·	?	-4.2%	-0.5%	-9.3%	-2.2%
CN(c1ccc(OCC(=O)OCC(=O)Nc2c(F)c(F)c(F)c(F)c2F)cc1)S(=O)(=O)c1ccc(F)cc1	-106.9*	?	10.7%	-1.5%	-7.1%	-5.9%
C=CCn1c(O)c(C2=c3ccccc3=NC2=O)s/c1=N/c1nccs1	-23.6	?	-6.8%	-5.8%	?	?
Cn1nc(C(=O)Nc2ccccc2C#N)c2c1-c1ccccc1SC2	·	-15.0%	6.7%	-0.2%	-7.6%	-15.5%
CN(C)C(=O)c1ccc(-c2cncnc2NCc2cccs2)cc1	·	-7.0%	6.0%	0.7%	-6.5%	-8.5%
COc1cccc(-c2nc(NC(C)C)c3ccccc3n2)c1O	18.6	15.8µM*[quencher]	4.0%	-9.9%	9.9%	17.8µM*
Cc1cccc2c1-c1sc(C(=O)NCc3ccccc3Cl)cc1CO2	·	-27.2%	0.7%	-1.2%	-13.8%	-8.6%
Cc1cc(C)c2c(N)c(C(=O)NCc3ccco3)sc2n1	-97.7*	-9.5%	-8.5%	-1.8%	5.9%	?
Cc1nn(-c2ccccc2)c2c1C1(C(=O)N3c4c(cccc41)C(C)CC3(C)C)C(C#N)=C(N)O2 (stereo not given)	24.2	?	14.8%	-2.8%	?	?
Cc1[nH]n2c(=O)cc(-c3ccc(Cl)cc3)nc2c1-c1ccccc1	·	?	1.0%	-18.1%	-1.7%	14.1µM*
Cc1ccc(-n2nc(-c3ccc(OC(F)(F)F)cc3)cc2N)cc1C	·	11.2µM*[quencher]	-0.8%	-4.3%	8.6%	?
SMILES	PNC inhibitor	Tau fluor cs	TRb SRC2 PPI	TexasRed fluor	Tau fibril FP	Tau ThT inhib
COc1ccc(/C=C2\CCC(C3CCCC3)C2=O)cc1Cn1cccn1 (stereo not given)	16.6	-8.0%	-1.2%	-0.8%	8.0%	?
Cc1c(O)c2ccccc2oc1=O	·	3.8%	-1.2%	0.0%	2.7%	·
Cc1cccc(NCC(=O)N/N=C\c2cccc(Oc3ccccc3)c2)c1	28.2	?	20.8%	-1.6%	?	?
CC1=NN(c2ccccc2)C(=O)/C1=C/C=C/c1ccc(N(C)C)cc1	·	2.51µM*[quencher]	23.1%	14.1%	?	2µM*
Nc1cc(N2CCCCC2)c(Cl)cc1[N+](=O)[O-]	?	?	5.8%	-1.6%	-1.9%	12.6µM*
N#Cc1c(-c2ccc(C(F)(F)F)cc2)cc(-c2ccccc2)[nH]c1=S	-99.3*	-11.5%	-2.0%[53 µM]	-0.6%[53 µM]	12.3%	?
CCc1ccccc1NC(=O)Nc1ccc2snnc2c1	·	?	-0.6%	-2.8%	?	-0.2%
CSc1nc(SCC(=O)NCC2CCCO2)c2c3c(sc2n1)CN(C)CC3 (stereo not given)	·	-14.9%	1.2%	-0.2%	-10.6%	·
COCC(=O)N(C)c1nnc(-c2cnccn2)s1	-16.6	1.6%	1.3%	-0.8%	2.9%	-3.2%
Cc1ccc(C)c(NC(=O)CSc2nnc([C@@H]3CCCN3C(=O)OC(C)(C)C)o2)c1	-118.9*	-8.1%	-0.8%	-0.9%	2.4%	-1.9%
CCOC(=O)/C(=C/c1c[nH]c2ccccc12)NC(C)=O	-6.9	-9.2%	-1.0%	-4.4%	-5.2%	?
CC(N1CCOC1=O)S(=O)(=O)c1ccccc1 (stereo not given)	-110.2*	-4.1%	-0.2%	2.2%	-3.8%	-0.7%
COc1cc(/C=N/n2cc(-c3ccccc3)[nH]c2=S)cc(OC)c1O	·	?	4.5%	-18.6%	12.0%	20µM*
Oc1ccc(/C=N/n2cc(-c3ccccc3)[nH]c2=S)cc1	·	?	2.9%	-7.7%	2.6%	10µM*
CCCS(=O)(=O)N1CC(=O)N(c2cc(C)ccc2C)C(C)(C(=O)NC2CCCCCC2)C1 (stereo not given)	·	-1.6%	-9.8%	25.1µM*[quencher]	-2.6%	-0.9%
O=C(O)c1ccc(N/N=C/c2cc3c(cc2[N+](=O)[O-])OCO3)cc1	·	-29.0%	-5.1%	-12.4%	3.1%	14.1µM*

High-throughput results from PubChem BioAssay.
